From PubChem BioAssay AID1159580 (chemical genetic matrix, 2015)
Where “and” joins values, the source holds several entries; their conditions need not be identical. Equal entries are not always repeated. The campaign covered roughly 5,500 compounds. About 2,000 (36%) were called active. Inconclusive results (about 18%) are left out. No stated cut-off is given here; in the data, active means normalized growth mostly below about 0.91 (no sharp cut-off); inconclusive means no clear call, values can overlap the other calls; inactive means mostly above about 0.92. Some of the results follow.

Assay: chemical genetic growth profiling, strain panel (AID 1159580);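 further: tested at 20 µM; growth read once vehicle control cultures reached saturation at 30 °C; 1 = growth at the plate median or of vehicle wells; lower values mean less growth of the strain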
Details: S. cerevisiae deletion strains, growth OD

Measured: normalized growth

NC(=O)NC1NC(=O)NC1=O (configuration not stated)
inactive: locus YAL013W, strain DEP1, hits give low values 0.994 | locus YAL021C, strain ccr4, hits give low values 0.995 | locus YAL026C, strain drs2, hits give low values 1 | locus YAL030W, strain snc1, hits give low values 0.999 | locus YBL061C, strain skt5, hits give low values 1 | locus YBR009C, strain hhf1, hits give low values 0.999 | locus YBR021W, strain FUR4, hits give low values 0.996 | locus YBR023C, strain chs3, hits give low values 1 | locus YBR171W, strain sec66, hits give low values 1.01 | locus YBR229C, strain ROT2, hits give low values 0.987 | locus YBR231C, strain swc5, hits give low values 0.996 | locus YBR279W, strain paf1, hits give low values 1.01 | locus YCL011C, strain gbp2, hits give low values 1.01 | locus YCL016C, strain dcc1, hits give low values 1 | locus YCL029C, strain bik1, hits give low values 0.976 | locus YCL061C, strain MRC1, hits give low values 0.995 | locus YCL069W, strain vba3, hits give low values 1.01 | locus YCR088W, strain abp1, hits give low values 0.995 | locus YDL005C, strain med2, hits give low values 1 | locus YDL035C, strain GPR1, hits give low values 1.01 | locus YDL040C, strain nat1, hits give low values 0.999 | locus YDL074C, strain BRE1, hits give low values 1.01 | locus YDL101C, strain DUN1, hits give low values 0.981 | locus YDL134C, strain PPH21, hits give low values 0.982 | locus YDL185W, strain tfp1, hits give low values 0.982 | locus YDL192W, strain arf1, hits give low values 0.988 | locus YDR001C, strain nth1, hits give low values 1.01 | locus YDR069C, strain doa4, hits give low values 1 | locus YDR101C, strain arx1, hits give low values 0.98 | locus YDR137W, strain rgp1, hits give low values 0.991 | locus YDR150W, strain NUM1, hits give low values 0.998 | locus YDR159W, strain sac3, hits give low values 0.995 | locus YDR162C, strain NBP2, hits give low values 0.992 | locus YDR195W, strain ref2 0.998 | locus YDR297W, strain sur2, hits give low values 1.01 | locus YDR318W, strain mcm21, hits give low values 0.986 | locus YDR334W, strain swr1, hits give low values 1 | locus YDR335W, strain msn5, hits give low values 1.01 | locus YDR388W, hits give low values 0.979 | locus YDR392W, strain spt3, hits give low values 0.958 | locus YDR502C, strain sam2, hits give low values 1.02 | locus YEL003W, strain gim4, hits give low values 1.01 | locus YEL037C, strain rad23, hits give low values 1.01 | locus YEL061C, strain CIN8 (second series), hits give low values 1.01 | locus YEL061C, strain CIN8, hits give low values 1 | locus YER015W, strain faa2, hits give low values 1 | locus YER016W, strain bim1, hits give low values 1.01 | locus YER110C, hits give low values 0.979 | locus YER111C, strain swi4, hits give low values 1.01 | locus YER155C, strain BEM2 (second series), hits give low values 1.01 | locus YER155C, strain BEM2, hits give low values 0.997 | locus YER167W, strain BCK2, hits give low values 1 | locus YFR010W, strain ubp6, hits give low values 1.01 | locus YGL078C, strain dbp3, hits give low values 0.989 | locus YGL086W, strain mad1, hits give low values 0.999 | locus YGL167C, strain pmr1, hits give low values 1 | locus YGL173C, strain kem1, hits give low values 1 | locus YGL227W, strain vid30, hits give low values 1 | locus YGL240W, strain doc1, hits give low values 0.996 | locus YGL248W, strain PDE1, hits give low values 0.986 | locus YGL253W, strain hxk2, hits give low values 1 | locus YGR078C, strain PAC10, hits give low values 0.987 | locus YGR135W, strain pre9, hits give low values 0.998 | locus YGR229C, strain SMI1, hits give low values 1.01 | locus YGR252W, strain gcn5, hits give low values 1.13 | locus YHR013C, strain ard1, hits give low values 1.01 | locus YHR027C, strain rpn1, hits give low values 1 | locus YHR030C, strain SLT2, hits give low values 0.994 and 1.03 | locus YHR079C, strain IRE1 (second series), hits give low values 0.972 | locus YHR079C, strain IRE1, hits give low values 1.02 | locus YHR094C, strain hxt1, hits give low values 0.983 | locus YHR129C, strain ARP1, hits give low values 0.983 | locus YHR142W, strain chs7, hits give low values 1.01 | locus YHR200W, strain rpn10, hits give low values 0.988 | locus YIL066C, strain RNR3, hits give low values 0.994 | locus YIL073C, strain SPO22, hits give low values 0.998 | locus YIL125W, strain kgd1, hits give low values 0.999 | locus YIR030C, strain dcg1, hits give low values 0.984 | locus YJL092W, strain hpr5, hits give low values 1 | locus YJL095W, strain BCK1 (second series), hits give low values 1 | locus YJL095W, strain BCK1, hits give low values 0.98 and 1.03 | locus YJL115W, strain asf1, hits give low values 0.997 | locus YJL129C, strain trk1, hits give low values 0.997 | locus YJL134W, strain LCB3, hits give low values 0.991 | locus YJL154C, strain vps35, hits give low values 1.01 | locus YJL164C, strain tpk1, hits give low values 1 | locus YJL166W, strain qcr8, hits give low values 0.993 | locus YJL168C, strain set2, hits give low values 0.98 | locus YJL187C, strain SWE1 (second series), hits give low values 0.979 | locus YJL187C, strain SWE1, hits give low values 1 | locus YJR043C, strain POL32, hits give low values 0.979 | locus YJR066W, strain TOR1, hits give low values 0.984
